Source: PubChem
Nrf2 inh = Nrf2 pathway inhibition; Potency, µM (series often up to 46 µM), for inactives: top-dose activity change, negative = inhibition, actives largely listed as inhibitors; actives 2.1% (n = 360,000); A549 ARE-Fluc reporter, luciferase luminescence, 18-24 h; also: potency is read from the fitted curve at half-maximal effect; % is scaled to controls: 0 for no effect and ±100 for the full control effect; nearly all actives have a fitted effect of over 60% in size
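Quantitative HTS in A549 cells stably bearing an antioxidant response element-firefly luciferase construct. Inhibition of Nrf2-driven transcription was scored by luminescence after 18-24 h of compound exposure at 37 °C.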
BRCA1 expr act = BRCA1 expression activation; actives 1.1% (n = 380,000); Potency, µM (doses to about 46.1 µM), for the others: top-dose activation, actives largely listed as activators; AID 624202; MCF7-BRCA1-FFLuc reporter, luminescence, 48 h; response scale: scaled: vehicle 0%, 10 µM genistein 100%; also: potency is read from the fitted curve at half-maximal effect; nearly all actives have a fitted effect of over 80% in size
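Reporter cells (MCF7, BRCA1 promoter-firefly luciferase) received library compounds across a concentration series for 48 h. End-point luminescence was measured and concentration-effect curves derived after normalization.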
IL-2 act = IL-2 activation; IL-2 activation reporter assay, cell-based qHTS; stimulated with anti-CD3/CD4/CD28 beads; in transgenic mouse T cells; activation, % (series mostly up to about 46 µM); actives 0.065% (n = 360,000); AID 652025; in the data active = activation above about 50%; inconclusive = mostly about 30% to 49%; also: 0% is about no effect
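Readout is EGFP and DsRed signal by fluorescent plate cytometry after 18 h at 37 degrees C. Transgenic mouse T cells (750/well) received compound for 60 min before bead stimulation (anti-CD3, anti-CD4, anti-CD28); memory T cells served as non-tolerant control.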
Nrf2 activator = Nrf2 pathway activation; AREc32 ARE-luciferase reporter (MCF7-derived line), luminescence, 24 h; Potency, µM (highest dose often 46.1 µM), for inactives: top-dose activation, actives largely listed as activators; actives 0.31% (n = 410,000); AID 624171; also: potency is read from the fitted curve at half-maximal effect; % of control where 0% means no effect; nearly all actives have a fitted effect of over 65% in size
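Each well held 1000 AREc32 cells, which were incubated with compound for 24 hr at 37 deg C after overnight attachment, and ARE reporter activity was quantified by firefly luciferase luminescence.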
p53 reactivation = restores transcriptional activity of mutant p53 | Potency, µM (doses to about 92.2 µM), for inactives: at the top dose activity change, positive = activation, hits mostly activators | AID 504706 | H1299 p53-A138V BP100-luciferase reporter, luminescence, 24 h | actives 0.063% (n = 320,000); also: potency is read from the fitted curve at half-maximal effect; % of control where 0% means no effect; nearly all actives have a fitted effect of over 45% in size
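p53-null H1299 cells stably carrying temperature-sensitive p53-A138V and a BP100-luciferase reporter were pinned with compounds (4-point, 1:5 series) and held 24 hrs at 37 deg C. Luminescence was read 10 min after detection reagent.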
A549 tox-1 = kills or reduces viability of A549 cells in Nrf2 counter-screen | A549 ARE-Fluc cells, CellTiter-Fluor viability, 18-24 h | Potency, µM (highest dose often 46 µM), for inactives: at the highest dose activity change, negative = cytotoxicity, actives largely listed as inhibitors | actives 0.16% (n = 390,000); also: potency is read from the fitted curve at half-maximal effect; % is scaled to controls: 0 for no effect and ±100 for the full control effect
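A549 ARE_Fluc cells in 5% FBS OPTI-MEM were exposed to compounds in concentration-response for 18-24 h at 37 deg C. Viability was read by CellTiter-Fluor fluorescence (Ex 405/Em 525) after 30 min, before the luciferase read.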
FLuc enzyme inh = blocks purified firefly luciferase in Nrf2 counterscreen; shares compounds with Nrf2 inh; actives 4% (n = 1,400); purified firefly luciferase, luminescence inhibition; Potency, µM (titrated, usually from 57.5 µM), for the others: top-dose activity change, negative = inhibition, hits mostly inhibitors; also: potency is read from the fitted curve at half-maximal effect; % is scaled to controls: 0 for no effect and ±100 for the full control effect; nearly all actives have a fitted effect of over 65% in size
Target sequence (P08659 whole entry, looked up): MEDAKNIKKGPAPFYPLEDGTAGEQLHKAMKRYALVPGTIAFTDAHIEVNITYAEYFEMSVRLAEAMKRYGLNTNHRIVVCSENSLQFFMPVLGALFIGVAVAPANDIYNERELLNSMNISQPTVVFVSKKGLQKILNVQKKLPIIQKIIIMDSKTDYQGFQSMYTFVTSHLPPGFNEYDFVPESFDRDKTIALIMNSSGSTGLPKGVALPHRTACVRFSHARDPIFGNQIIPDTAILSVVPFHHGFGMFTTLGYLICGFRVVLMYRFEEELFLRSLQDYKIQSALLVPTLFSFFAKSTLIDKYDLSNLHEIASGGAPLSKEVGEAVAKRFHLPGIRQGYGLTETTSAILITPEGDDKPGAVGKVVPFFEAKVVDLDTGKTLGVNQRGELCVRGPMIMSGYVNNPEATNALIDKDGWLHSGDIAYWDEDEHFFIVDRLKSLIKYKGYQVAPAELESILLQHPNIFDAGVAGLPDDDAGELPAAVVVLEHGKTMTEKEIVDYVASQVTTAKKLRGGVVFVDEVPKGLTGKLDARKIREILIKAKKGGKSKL
A549 tox-2 = A549 cytotoxicity, Nrf2 inhibitor counterscreen; shares compounds with Nrf2 inh; A549 ARE-Fluc cells, cytotoxicity counterscreen; Potency, µM (highest dose often 46.1 µM), for inactives: top-dose activity change, negative = cytotoxicity, hits mostly inhibitors; actives 2% (n = 1,400); AID 720523;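 also: potency is read from the fitted curve at half-maximal effect; cells exposed to compounds for 18 to 24 hours; % is scaled to controls: 0 for no effect and ±100 for the full control effect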
ARE-Fluc inh = reduces Nrf2 ARE reporter signal in A549 cells; shares compounds with Nrf2 inh; Potency, µM (titrated, usually from 46.1 µM), without a hit: at the top dose activity change, negative = inhibition, usual class: inhibitors; actives 74% (n = 1,400); AID 720524; A549 ARE-firefly luciferase reporter, luminescence; also: potency is read from the fitted curve at half-maximal effect; % is scaled to controls: 0 for no effect and ±100 for the full control effect; nearly all actives have a fitted effect of over 65% in size
Active calls of the source: *; u = inconclusive; x = not tested or not shown. The list is not random: actives were taken first. Their share in the collection is about 3.2%. Unless noted, calls follow the shape of the dose curve; as a rule, active = well fitted curve in the direction sought with a large enough effect; inconclusive = small, poorly fitted or top-dose-only effect, or another doubt; inactive = no such curve, though single readings can be large; an effect the other way counts as inactive or inconclusive.

SMILES	Nrf2 inh	BRCA1 expr act	IL-2 act	Nrf2 activator	p53 reactivation	A549 tox-1	FLuc enzyme inh	A549 tox-2	ARE-Fluc inh
CC(C)c1ccccc1-n1c(SCC(=O)N2CCc3ccccc3C2)nc2ccccc2c1=O	8.2µM*	-49%	-1	0%	-8%	-16%	1%	u	16µM*
Cc1ccc(OCC(=O)NCCCNC(=O)c2cccnc2)cc1	1.8µM*	31%	0	0%	3%	0%	1%	2%	6%
Cc1ccc(-c2cc(NC(=O)C(C)Oc3ccccc3F)on2)cc1 (centres undefined)	21%	x	x	7%	x	0%	x	x	x
Cc1ccc(NC(=O)CCCN2C(=S)NC(C)(C)CC2C)cc1 (centres undefined)	-24%	-1%	0	0%	u	-4%	x	x	x
CCN(CC)c1ccc(/C=C/c2ccnc3ccccc23)cc1	x	49%	x	x	x	x	u	-12%	15µM*
COc1ccccc1C(=O)NC(=S)Nc1ccc(Cc2ccncc2)cc1	5.8µM*	3%	-1	7%	5%	-14%	-1%	0%	21µM*
CN(C)S(=O)(=O)c1cccc(NC(=O)CSc2nncn2C)c1	8%	0%	0	0%	3%	-6%	x	x	x
OCC[n+]1ccc(/C=C/c2c[nH]c3ccccc23)cc1	6.5µM*	-29%	94*	-1%	3%	u	0%	u	8.2µM*
O=C(c1cccc(S(=O)(=O)N2CCN(c3ccc(F)cc3)CC2)c1)N1CCCC(C(F)(F)F)C1 (centres undefined)	4.6µM*	-53%	-5	3%	-8%	-19%	1%	-8%	5.2µM*
O=C(Nc1ccc(NC(=O)C2CC2)cn1)c1ccccc1	u	u	0	-1%	17%	1%	x	x	x
CCN(CCC(=O)O)c1ccc(/C=C/c2ccnc3ccccc23)cc1	x	-20%	x	x	x	x	x	x	x
CC(=O)c1c(C)[nH]c(C(=O)OCC(=O)Nc2ccc(Cl)c(S(=O)(=O)N(C)C)c2)c1C	9.2µM*	-43%	-1	5%	-2%	-21%	-2%	-15%	9.2µM*
O=[N+]([O-])c1ccc(O)c(-c2nc(-c3ccccc3)c(-c3cccs3)[nH]2)c1	3.7µM*	-88%	-2	1%	-3%	x	-16%	u	21µM*
Cc1ccc(N2CCN(S(=O)(=O)N3CCCCC3)CC2)c(C)c1	6.5µM*	-1%	4	0%	9%	-15%	3%	9%	9%
COc1cccc(NS(=O)(=O)c2ccc3c(c2)CCC(=O)N3)c1	u	x	x	x	x	-2%	x	x	x
Cc1ccc2c(CNC3CCCC3)c(C(=O)O)n(Cc3ccc(F)cc3)c2c1	u	4%	x	6%	x	u	x	x	x
CN(C(=O)c1ccc2c(c1)N(Cc1ccccc1F)C(=O)c1ccccc1S2)C1CCCCC1	x	x	x	-1%	x	-9%	x	x	x
COc1cc(C(=O)NC(c2ccccc2Cl)c2cc(Cl)c3cccnc3c2O)cc(OC)c1OC (centres undefined)	x	x	x	0%	x	-7%	x	x	x
C1=C/C(=C2/C=Cc3ccccc32)c2ccccc2N1	x	x	x	x	x	x	-15%	u	6.5µM*
O=C(NN(c1ccccc1)c1ccccc1)c1ccc([N+](=O)[O-])o1	-10%	-59%	0	u	-17%	-5%	x	x	x
Cc1ccc(OCc2ccccc2C)c([N+](=O)[O-])n1	10%	29%	-2	2%	21%	2%	x	x	x
O=C(CSc1nc(-c2cccs2)nc2cc(=O)[nH]n12)Nc1ccccc1Cl	u	x	x	u	x	1%	x	x	x
COc1ccc(C(=O)NC(c2ccccc2Cl)c2cc(Cl)c3cccnc3c2O)cc1 (centres undefined)	4.1µM*	-44%	x	-1%	x	u	-1%	-27%	4.6µM*
O=C(NCc1ccco1)c1nc2c(nnn2Cc2ccccc2Cl)c(=O)[nH]1	4.6µM*	-104%	-3	-2%	u	u	-6%	u	6.5µM*
COc1ccc(C(=O)NNC(=O)c2ccccn2)cc1	u	u	-1	-4%	-26%	-11%	x	x	x
SMILES	Nrf2 inh	BRCA1 expr act	IL-2 act	Nrf2 activator	p53 reactivation	A549 tox-1	FLuc enzyme inh	A549 tox-2	ARE-Fluc inh
C=CCn1c(NCCc2ccccc2)nc2c1c(=O)n(C)c(=O)n2C	9.2µM*	-58%	-1	0%	-4%	-9%	2%	4%	x
COc1cccc(NC(=O)c2ccc(-c3nc(COc4ccc(C)cc4)c(C)o3)cc2)c1	5.2µM*	x	x	3%	x	-1%	-12%	-12%	u
CCC(C)CN1C(=O)CSCC1(C)C(=O)Nc1ccc2c(c1)OCCO2 (centres undefined)	x	x	0	x	x	x	x	x	x
Cc1ccc(N2CC(NC(=O)Cc3ccc(F)cc3)CC2=O)cc1C (centres undefined)	x	x	x	0%	x	-3%	x	x	x
COC(=O)CCS(=O)(=O)c1nc(-c2ccccc2)cc(C(F)(F)F)n1	u	-93%	-4	u	-23%	u	x	x	x
CC(=O)c1c(C)[nH]c(C(=O)OCCCCN2C(=O)c3ccccc3C2=O)c1C	5.8µM*	-65%	-2	1%	-8%	-19%	1%	-6%	x
COc1ccccc1-n1c(-c2ccccc2)c[n+]2c1CCc1ccccc1-2	3.7µM*	-55%	-1	-1%	-5%	u	2%	-11%	8.2µM*
O=C(Nc1ccc(F)cc1)c1cc(S(=O)(=O)N2CCCCC2)cs1	8.2µM*	-54%	-5	0%	-6%	-25%	1%	-10%	7.3µM*
